# Assay results published in PubChem BioAssay (NCI).
# The panel holds about 83,000 compounds, 20% with a hit somewhere; the sample as a whole holds those more often.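 48-hour exposure, single concentration, 96-well plates; percent growth endpoint where 0 means no net growth. Active: below 10.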 Values without a mark were called inactive. Calls of active or inactive are those of the source.
# Assays:
# Experiment in all cases: NCI-60 one-dose screen, 48 h (100 = growth as untreated, 0 = no growth, -100 = all killed)
# Conditions in all cases: 10 µM unless noted
# [1] = system: HCT-15 colon
# [2] = system: HT29 colon
# [3] = system: SNB-75 CNS
# [4] = system: SNB-19 CNS
# [5] = system: U251 CNS
# [6] = system: PC-3 prostate
# [7] = system: SK-MEL-5 melanoma
# [8] = system: UACC-62 melanoma
# [9] = system: LOX IMVI melanoma
# [10] = system: SK-MEL-28 melanoma
Compound,growth [1],growth [2],growth [3],growth [4],growth [5],growth [6],growth [7],growth [8],growth [9],growth [10]
O=c1c2cc(F)ccc2sc2c(N3CCNCC3)nc3ccc(F)cc3c12,-66.4% (active),-41.2% (active),53.9%,57%,-56.2% (active),32%,81.5%,0.994% (active),-98.5% (active),27.9%
NS(=O)(=O)c1ccc(N=Nc2ccc(-c3nn4cc(-c5ccccc5)nc4s3)cc2)cc1,99.2%,99.1%,86.1%,108%,99.7%,94%,101%,101%,96.9%,105%
CCOC(=O)/C=C1\S/C(=N\Nc2ccc([N+](=O)[O-])cc2[N+](=O)[O-])N(Cc2ccccc2)C1=O,35.8%,85.9%,55.7%,82.9%,71.7%,64.5%,96.8%,74.1%,86%,98.6%
CC1Cc2ccccc2N1NC(=O)c1ccc(Cl)c(S(N)(=O)=O)c1 (stereo not given),106%,99.9%,90.4%,102%,100%,88%,101%,99.4%,96.2%,104%
O=C(COc1ccc(/C=C2\Cc3ccc(Cl)cc3C2=O)cc1)Nc1nc2ccccc2s1,106%,116%,88%,98%,97.8%,92%,105%,98.2%,72.8%,108%
COc1ccc2c(c1)nc(NNC(=O)c1cnccn1)c1cccn12,21.5%,27.2%,70.5%,31.3%,27.3%,39.4%,26.4%,11.5%,9.17% (active),25.1%
Nc1nc2ccccc2c2c(=O)c3cc(F)ccc3sc12,98.6%,99.8%,93.1%,101%,105%,103%,98.5%,102%,99.6%,103%
Cc1ccc(-c2nc(SCC(=O)Nc3nc(-c4ccc(Cl)cc4)cs3)[nH]c(=O)c2C#N)cc1,90.2%,95.9%,87.4%,108%,94%,90.3%,102%,90.5%,108%,108%
Cc1ccc(-c2nc(N3CCN(CC(=O)Nc4ccc(Cl)c(C(F)(F)F)c4)CC3)c3ccccc3n2)cc1,79.1%,89.8%,81.2%,98.8%,93.2%,79.1%,103%,83%,92.1%,105%
Cc1nc2ccccc2c(/C=C/c2ccccc2)c1C(=O)/C=C/c1ccc(C(F)(F)F)cc1,-19.9% (active),5.76% (active),-5.13% (active),-64.9% (active),-62.1% (active),-28% (active),-78.9% (active),-51.6% (active),-87.4% (active),-67% (active)
CNC(C)[C@H]1CCC2C3CCC4C[C@@H](N(C)C(=O)c5ccccc5)CC[C@]4(C)C3CC[C@@]21C (stereo not given in full),-42.2% (active),-33.3% (active),15.5%,66.6%,29.9%,16.3%,-74.2% (active),-66% (active),-52.2% (active),-71.4% (active)
COc1ccc2sc3c(NCCCN(C)C)nc4ccccc4c3c(=O)c2c1,50.2%,-47.5% (active),53.5%,71.4%,-1.18% (active),63%,66.4%,77.3%,-100% (active),-73.1% (active)
C#C[C@]1(O)CC[C@H]2[C@@H]3CC=C4c5sc(Nc6cc(F)ccc6F)nc5CC[C@]4(C)[C@H]3CC[C@@]21C,-28.4% (active),8.03% (active),-28.6% (active),6.38% (active),-15.2% (active),-8.02% (active),13.2%,-36.2% (active),-77.7% (active),-44.9% (active)
CN(C)CC#Cc1ccc2ncc(C#N)c(Nc3ccc(F)c(Cl)c3)c2c1,32%,66%,48.1%,76.4%,63.8%,40.5%,51.4%,42.9%,49%,69.4%
COc1cc(/C=C/c2ccccc2)cc(OC)c1,91%,90.4%,93.1%,98.7%,84.1%,94.6%,96.5%,83.4%,84.8%,111%
CNCCCC12CCC(c3ccccc31)c1ccccc12,95.4%,60.4%,60.2%,91.5%,81.1%,71.9%,75.3%,90.9%,79.6%,87.4%
O=c1c2cc(F)ccc2sc2c(N3CCNCC3)nc3ccccc3c12,-40.7% (active),-37.7% (active),70.2%,65.3%,-24.2% (active),48.7%,76.8%,59.5%,-99.1% (active),57.7%
CCOC(=O)c1c2c(n(-c3ccc(C#N)cc3)c1-c1ccccc1)C=CCC2,76.9%,68.2%,83.9%,98.4%,99.7%,70.1%,92.8%,75%,84%,102%
O=c1c2cc(F)ccc2sc2c(NCCO)nc3ccccc3c12,101%,107%,87%,94%,97.6%,105%,99.4%,94.2%,97.2%,126%
c1ccc2cc(C[n+]3ccn(CCCCCCn4cc[n+](Cc5ccc6ccccc6c5)c4)c3)ccc2c1,96.4%,22.8%,26.7%,48.8%,34.4%,65.4%,42.3%,50.1%,66.8%,63.4%
CC(C)OC(=O)Nc1ccc(-c2nc(-c3cccc(OCCN4CCOCC4)c3)c(-c3ccnc(Br)c3)[nH]2)cc1,4.55% (active),1.53% (active),-19.3% (active),22.5%,17.3%,19.7%,21.7%,15.1%,3.35% (active),0.701% (active)
O=C(Nc1nc2ccc(F)cc2s1)c1cccnc1Nc1ccc(Cl)cc1Cl,16.9%,7.92% (active),34.7%,20.2%,15.8%,3.63% (active),-2.74% (active),20.1%,32.5%,37.8%
C[C@]12CC[C@@H]3c4cc(OC(F)F)c(OS(N)(=O)=O)cc4CC[C@H]3[C@@H]1CC[C@@H]2O,13.2%,13.9%,-15.7% (active),48.4%,28.2%,25.5%,6.56% (active),55.7%,28.6%,53.6%
Cc1ccc(S(=O)(=O)N/N=C/C2(c3ccccc3)CC2)cc1,115%,109%,88.2%,99.3%,103%,93.7%,105%,102%,96.9%,106%
CN1CCN(c2ccc(-c3cc4c(Nc5ccc(F)c(Cl)c5)ncnn4c3)cn2)CC1,7.04% (active),16.1%,72%,96.2%,82.5%,94.2%,100%,106%,85.2%,87.6%
CC(C)(C)NC(=O)C(OC(=O)c1cccc(Cl)c1)c1ccc(Cl)cc1 (stereo not given),103%,87.6%,103%,103%,94.5%,94%,98.2%,104%,94.1%,105%
Cc1ccc(/C=N\NC(=O)c2[nH]c3ccc(F)cc3c2-c2ccccc2)cc1,24.1%,2.07% (active),13.7%,45.9%,12.4%,15%,-17.1% (active),44.9%,26.5%,71.5%
